Measured potencies and affinities stand elsewhere.
The molecules below were run against Short transient receptor potential channel 4 (Mus musculus) (UniProt Q9QUQ5) (assay: calcium entry via TRPC4 opening agents – cell-based, HEK293 TRPC4/mu-opioid, Fluo-4 calcium, dose response (AID 434937;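 active means primary screen activator hit with a dose response curve and TRPC4 channel activation at any tested dose; inactive means no activation, no dose response, or not a primary hit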)). Conditions: HEK293 TRPC4 cells, Fluo-4 calcium fluorescence ratio; series mostly up to 20 µM; activation ratio: at the top concentration.
Short transient receptor potential channel 4 (Mus musculus), sequence (Q9QUQ5 whole entry, looked up): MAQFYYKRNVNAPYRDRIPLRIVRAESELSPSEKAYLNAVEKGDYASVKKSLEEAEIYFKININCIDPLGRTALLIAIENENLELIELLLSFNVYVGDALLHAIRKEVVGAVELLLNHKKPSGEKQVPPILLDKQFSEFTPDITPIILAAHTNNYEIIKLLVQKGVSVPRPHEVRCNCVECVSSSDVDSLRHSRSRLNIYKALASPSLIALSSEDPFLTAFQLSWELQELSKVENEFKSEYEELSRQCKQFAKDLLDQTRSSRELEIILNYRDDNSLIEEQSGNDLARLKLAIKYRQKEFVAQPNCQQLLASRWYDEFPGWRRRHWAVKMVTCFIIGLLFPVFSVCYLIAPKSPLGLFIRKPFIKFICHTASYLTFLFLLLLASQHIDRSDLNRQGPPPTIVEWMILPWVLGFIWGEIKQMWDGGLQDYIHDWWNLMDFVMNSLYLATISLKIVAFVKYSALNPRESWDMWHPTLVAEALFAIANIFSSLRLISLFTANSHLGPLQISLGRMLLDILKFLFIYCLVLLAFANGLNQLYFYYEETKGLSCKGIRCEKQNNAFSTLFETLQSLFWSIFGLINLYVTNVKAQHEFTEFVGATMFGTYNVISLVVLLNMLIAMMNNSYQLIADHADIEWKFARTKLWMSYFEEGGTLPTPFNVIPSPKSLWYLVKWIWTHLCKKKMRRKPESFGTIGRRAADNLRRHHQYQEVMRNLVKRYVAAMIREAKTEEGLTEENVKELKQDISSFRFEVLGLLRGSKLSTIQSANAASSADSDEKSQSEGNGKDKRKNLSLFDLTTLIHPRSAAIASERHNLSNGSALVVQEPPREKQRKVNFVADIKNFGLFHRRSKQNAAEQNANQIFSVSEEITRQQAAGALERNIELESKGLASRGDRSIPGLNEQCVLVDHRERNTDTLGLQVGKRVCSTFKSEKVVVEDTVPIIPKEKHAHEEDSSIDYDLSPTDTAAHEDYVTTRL

Activation ratio, inactive:
CCC(O)(c1ccc(OC)cc1)C(CN1CCOCC1)c1ccccc1 (stereo not given) 2.1, COc1ccc(Nc2cc(C)nc3ccc(OC)cc23)cc1 42.6, Cc1ccc(C(C)(C)C)cc1S(=O)(=O)Nc1nc2ccccc2nc1Cl 15.6, CN(C)C(CNC(=O)c1ccccc1OCc1ccc(Cl)cc1)c1ccco1 (stereo not given) 2.78, COc1ccc(-c2csc(NC(=O)Cc3cccc4ccccc34)c2C(=O)O)cc1 1.73, CC1CCN(C(C)C(=O)Nc2ccccc2-c2ccccc2)CC1 (stereo not given) 5.46, O=c1c2ccccc2nc(SCc2ccccc2)n1CC1CCCO1 (stereo not given) 1.49, CC(=O)Nc1cccc(C(=O)NCC2(N3CCCCC3)CCCCC2)c1 1.6, Cc1ccn2cc(CCNC(=O)c3ccc(Br)o3)nc2c1 -0.7, CCOc1ccc2ccccc2c1CNCCc1ccc(S(N)(=O)=O)cc1 1.28, CCc1cccc(OCC(=O)Nc2ccc(C(=O)O)cc2NC(=O)COc2cccc(CC)c2)c1 -1.26, COc1ccc(CN2CCN(C(=O)c3ccc(F)cc3)CC2)c(OC)c1 -0.6, CCOc1ccc(Br)cc1/C=N/O 9.49, CCC1CCCCN1Cc1nc2c(c(=O)n(C)c(=O)n2C)n1Cc1ccccc1 (stereo not given) -0.97, O=C(c1ccc2c(c1)OCO2)C1CCCN(Cc2ccccc2OC(F)F)C1 (stereo not given) -1.56, O=C(Nc1ccccc1N1CCN(C(=O)c2ccccc2)CC1)c1ccc(Br)o1 -1.3, Cc1ccc(C(=O)C2=C(O)C(=O)N(Cc3cccnc3)C2c2ccc(Cl)c(Cl)c2)o1 (stereo not given) 0.7, Cc1cccc(CCN(C(=O)c2snc(C(N)=O)c2N)C(C(=O)NCC2CCCO2)c2ccc(F)cc2)c1 (stereo not given) 0.26, Cc1ccc(NC(=O)c2cc(N3C(=O)C=CC3=O)ccc2N2CCOCC2)cc1 13.5, Fc1ccccc1Sc1ccccc1CNC1=NCCN1 0.08, CC(C)C(NC(=O)c1ccc(C(C)(C)C)cc1)C(=O)NCC(c1ccccc1)N(C)C (stereo not given) 12.3, COCCn1c(SCC(=O)c2ccccc2)nc2ccccc2c1=O 1.92, COc1ccc(SC[C@H](Cc2ccccc2)N2CCN(C)CCC2=O)cc1 46.2, O=C(CCCSc1nc2ccccc2[nH]1)NCc1ccccc1Cl -1.38, CCOC(=O)C1(Cc2ccccc2)CCN(CC2CC=CCC2)CC1 (stereo not given) 0.5, CCn1c(NCc2c[nH]c3ccccc23)nc2ccccc21 -0.64, COc1ccc(C(CNC(=O)c2oc3ccc(F)cc3c2C)N2CCCCC2)cc1 (stereo not given) 2.36, CCC(=O)N1CCc2cc(S(=O)(=O)NCCN3CCCCC3CC)ccc21 (stereo not given) 0.81, Nc1cc(N2CCCCC2)c([N+](=O)[O-])cc1Cl -1.45, Cc1c(CCOC(=O)c2cccc([N+](=O)[O-])c2)sc[n+]1CC(=O)c1ccccc1 2.02, CCOc1cc(CNCCCN2CCOCC2)cc(Br)c1OCc1ccccc1Cl 11.2, Cc1ccc(Sc2ccc(CO)cc2[N+](=O)[O-])cc1 -2.8, Cc1ccc(Cn2c(Cc3ccccc3)nc3ccccc32)cc1 0.36, CC1CCc2c(sc(/N=C/N(C)C)c2C#N)C1 (stereo not given) -1.5, COc1ccccc1N1CCN(CC(C)N(C(=O)C2CCCCC2)c2ccccn2)CC1 (stereo not given) 24.7, CCN(CC)c1ncnc2scc(C3COc4ccccc4O3)c12 (stereo not given) 0.09, COc1ccc(Sc2nc(-c3ccccc3)ncc2C(=O)O)cc1 2.89, Cc1cccc(CN2CCCC(C(=O)Nc3ccccc3Oc3cccnc3)C2)c1 (stereo not given) -1.42, Cn1nnnc1SCCNCc1ccccc1OCc1ccc(Cl)cc1 3.43, O=C(C[n+]1cccc(CNC(=O)c2ccc(OC(F)F)cc2)c1)Nc1ccc(SC(F)F)cc1 3.07

Each molecule was assayed against Short transient receptor potential channel 4 (Mus musculus) (UniProt Q9QUQ5) (assay: potentiation of DAMGO-evoked TRPC4 calcium signal – cell-based, HEK293 TRPC4/mu-opioid, Fluo-4 calcium, EC20 DAMGO, dose response (AID 434941;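 further: calcium entry triggered by an EC20 dose of DAMGO at the co-expressed mu-opioid receptor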)). Conditions: HEK293 TRPC4/mu-opioid cells, Fluo-4 calcium fluorescence; series mostly up to 20 µM; potentiation ratio: at the top concentration.

Potentiation ratio, inactive:
CCC(O)(c1ccc(OC)cc1)C(CN1CCOCC1)c1ccccc1 (stereo not given) -1.09, COc1ccc(Nc2cc(C)nc3ccc(OC)cc23)cc1 -23.2, Cc1ccc(C(C)(C)C)cc1S(=O)(=O)Nc1nc2ccccc2nc1Cl -2.51, CN(C)C(CNC(=O)c1ccccc1OCc1ccc(Cl)cc1)c1ccco1 (stereo not given) -9.59, COc1ccc(-c2csc(NC(=O)Cc3cccc4ccccc34)c2C(=O)O)cc1 0.5, CC1CCN(C(C)C(=O)Nc2ccccc2-c2ccccc2)CC1 (stereo not given) -10.5, O=c1c2ccccc2nc(SCc2ccccc2)n1CC1CCCO1 (stereo not given) 3.19, CC(=O)Nc1cccc(C(=O)NCC2(N3CCCCC3)CCCCC2)c1 0.03, Cc1ccn2cc(CCNC(=O)c3ccc(Br)o3)nc2c1 1.01, CCOc1ccc2ccccc2c1CNCCc1ccc(S(N)(=O)=O)cc1 -0.7, CCc1cccc(OCC(=O)Nc2ccc(C(=O)O)cc2NC(=O)COc2cccc(CC)c2)c1 -0.25, COc1ccc(CN2CCN(C(=O)c3ccc(F)cc3)CC2)c(OC)c1 0.96, CCOc1ccc(Br)cc1/C=N/O -5.76, CCC1CCCCN1Cc1nc2c(c(=O)n(C)c(=O)n2C)n1Cc1ccccc1 (stereo not given) 0.68, O=C(c1ccc2c(c1)OCO2)C1CCCN(Cc2ccccc2OC(F)F)C1 (stereo not given) 0.74, O=C(Nc1ccccc1N1CCN(C(=O)c2ccccc2)CC1)c1ccc(Br)o1 1.38, Cc1ccc(C(=O)C2=C(O)C(=O)N(Cc3cccnc3)C2c2ccc(Cl)c(Cl)c2)o1 (stereo not given) 0.81, Cc1cccc(CCN(C(=O)c2snc(C(N)=O)c2N)C(C(=O)NCC2CCCO2)c2ccc(F)cc2)c1 (stereo not given) 2.09, Cc1ccc(NC(=O)c2cc(N3C(=O)C=CC3=O)ccc2N2CCOCC2)cc1 2.9, Fc1ccccc1Sc1ccccc1CNC1=NCCN1 -1.02, CC(C)C(NC(=O)c1ccc(C(C)(C)C)cc1)C(=O)NCC(c1ccccc1)N(C)C (stereo not given) -7.21, COCCn1c(SCC(=O)c2ccccc2)nc2ccccc2c1=O 1.8, COc1ccc(SC[C@H](Cc2ccccc2)N2CCN(C)CCC2=O)cc1 -23.7, O=C(CCCSc1nc2ccccc2[nH]1)NCc1ccccc1Cl -0.74, CCOC(=O)C1(Cc2ccccc2)CCN(CC2CC=CCC2)CC1 (stereo not given) -0.14, CCn1c(NCc2c[nH]c3ccccc23)nc2ccccc21 -1.05, COc1ccc(C(CNC(=O)c2oc3ccc(F)cc3c2C)N2CCCCC2)cc1 (stereo not given) -1.41, CCC(=O)N1CCc2cc(S(=O)(=O)NCCN3CCCCC3CC)ccc21 (stereo not given) 2.11, Nc1cc(N2CCCCC2)c([N+](=O)[O-])cc1Cl -0.17, Cc1c(CCOC(=O)c2cccc([N+](=O)[O-])c2)sc[n+]1CC(=O)c1ccccc1 4.04, CCOc1cc(CNCCCN2CCOCC2)cc(Br)c1OCc1ccccc1Cl -7.16, Cc1ccc(Sc2ccc(CO)cc2[N+](=O)[O-])cc1 -0.63, Cc1ccc(Cn2c(Cc3ccccc3)nc3ccccc32)cc1 -0.74, CC1CCc2c(sc(/N=C/N(C)C)c2C#N)C1 (stereo not given) 6.15, COc1ccccc1N1CCN(CC(C)N(C(=O)C2CCCCC2)c2ccccn2)CC1 (stereo not given) -10.7, CCN(CC)c1ncnc2scc(C3COc4ccccc4O3)c12 (stereo not given) -0.35, COc1ccc(Sc2nc(-c3ccccc3)ncc2C(=O)O)cc1 -0.38, Cc1cccc(CN2CCCC(C(=O)Nc3ccccc3Oc3cccnc3)C2)c1 (stereo not given) -0.4, Cn1nnnc1SCCNCc1ccccc1OCc1ccc(Cl)cc1 -3.22, O=C(C[n+]1cccc(CNC(=O)c2ccc(OC(F)F)cc2)c1)Nc1ccc(SC(F)F)cc1 2.08

Source: PubChem BioAssay
